Most compounds without a hit are left out; they make up all but 3.9% or so of the library.
ATXN2 expr inh: reduces ATXN2 reporter expression in HEK-293 cells | HEK-293 ATXN2-luciferase reporter, luminescence, 24 h | Potency, µM (series often up to 57 µM), for the others: at the highest dose activity change, negative = inhibition, most hits filed as inhibitors | actives 0.72% (n = 360,000) | AID 1745845; also: % is scaled to controls: 0 for no effect and ±100 for the full control effect; nearly all actives have a fitted effect of over 55% in size
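ATXN2-luciferase reporter cells (luciferase flanked by upstream and downstream ATXN2 gene portions) were treated 24 h at 37 °C with compounds at up to 57 uM. SteadyGlo luminescence gave expression; GF-AFC fluorescence gave viability.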
HT1080-NT tox: kills 2HG-producing HT-1080-NT fibrosarcoma cells. HT-1080-NT fibrosarcoma viability, CellTiter-Glo ATP luminescence, 48 h. Potency, µM (top dose mostly 46.1 µM), for inactives: top-dose activity, negative = less viability, most hits filed as cytotoxic. actives 1.6% (n = 360,000). AID 686970;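 also: NT is the 2HG producing partner of a matched IDH1 knockdown line; 0% = DMSO-treated cells and -100% = media-only wells without cells; nearly all actives have a fitted effect of over 55% in size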
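Luminescent CellTiter-Glo readout after 48 hours of compound exposure at 37 degrees C defined viability of HT-1080-NT cells. Activity was normalized to DMSO wells and cell-free media wells; concentration-response curves were fitted and assigned curve classes.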
HepG2 viability: counter-screen for TGF-b inhibitors: cytotoxicity in HepG2 cells. actives 0.76% (n = 410,000). AID 588856. HepG2 CAGA-GFP viability, ATP luminescence, 18 h. Potency, µM (doses to about 46.1 µM), inactives show at the highest dose activity change, negative = cytotoxicity, most hits filed as cytotoxic
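HepG2 CAGA-GFP cells (1000/well, DMEM with 1% FBS) received compound, then TGF-beta at 500 pg/mL final, and were incubated 18 hours at 37 degrees C. Viability was read by CellTiter-Glo luminescence. Media-only wells were set as complete cell-killing and DMSO as no toxicity.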
TGFb inhibitor: blocks TGF-b signaling | HepG2 CAGA-GFP TGF-b/SMAD3 reporter, GFP fluorescence, 18 h; TGF-beta stimulated, 500 pg/mL final | Potency, µM (highest dose often 46.1 µM), inactives show top-dose activity, negative = inhibition, usual class: inhibitors | actives 1.2% (n = 410,000) | AID 588855; also: % is scaled to controls: 0 for no effect and ±100 for the full control effect; nearly all actives have a fitted effect of over 65% in size
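Smad-responsive CAGA-GFP expression was quantified in HEPG2 cells exposed to compounds and 500 pg/mL final TGF-beta for 18 h at 37 degrees C; unstimulated wells defined full inhibition.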
ATXN viability: cell viability loss in ATXN counter-screen | S2 cells (HEK-293 line with an ATXN2-luciferase reporter) viability, CellTiter-Fluor protease fluorescence, 24 h | Potency, µM (top dose mostly 56.7 µM), hits mostly cytotoxic | actives 0.49% (n = 400,000); also: nearly all actives have a fitted effect of over 40% in size
HT1080 IDH1KD tx: toxicity to HT-1080 IDH1 knockdown cells (counter line); HT-1080 IDH1 knockdown viability, ATP luminescence, 48 h; Potency, µM (top dose mostly 46.1 µM), for the others: at the highest dose activity, negative = toxicity, most hits filed as cytotoxic; actives 2% (n = 360,000); AID 686971;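 also: 0% = DMSO wells and -100% = cell-free medium wells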
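Knockdown cells (IDH1KD HT-1080) received compounds 2 h after plating at 750 cells/well and were kept 48 h at 37 °C in 5% FBS RPMI. A CellTiter-Glo luminescence read gave % activity for curve fitting.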
Numbers without * were called inactive; i = inactive; ? = inconclusive; . = not tested or not shown; ! = a repeat was not active; [ ] = remark or other dose. Calls follow the shape of the dose curve; as a rule, active = well fitted curve in the direction sought with a large enough effect; inconclusive = small, poorly fitted or top-dose-only effect, or another doubt; inactive = no such curve, though single readings can be large; an effect the other way counts as inactive or inconclusive. Potency is read from the fitted curve at half-maximal effect.

SMILES | ATXN2 expr inh | HT1080-NT tox | HepG2 viability | TGFb inhibitor | ATXN viability | HT1080 IDH1KD tx
OCC1OC(n2cnc3c(=S)nc[nH]c32)C(O)C1O (stereo not given) | . | . | -40% | 10µM*! | . | .
Cc1ccccc1N=Nc1c(C)[nH]n(-c2ccccc2)c1=O | -7%[11.3 µM] | 1% | -3% | 12% | i | 22%
O=C1NC[C@H](c2ccccc2)OC(=O)[C@H](Cc2ccc(F)cc2)C/C=C\C[C@H]1CC(=O)N(CCO)Cc1ccccc1 | 32µM* | ? | -28% | ? | ? | ?
O=C(COc1ccccc1O)NNc1ccccc1 | -20%[11.3 µM] | 2.3µM* | 2% | -1% | i | 3.3µM*
CSCCC(c1nc2ccccc2[nH]1)n1c(C)nc2ccccc21 (stereo not given) | 9% | 2% | . | . | ? | -8%
N#Cc1ccccc1NC(=O)CSC1=Nc2ccccc2C2CC=NN12 (stereo not given) | -7% | -15% | -12% | -2% | ? | -12%
Cc1ccc(CS(=O)(=O)c2ncc(Cl)c(C(=O)Nc3nc4ccc(C)cc4s3)n2)cc1 | ? | . | -51% | -28% | . | .
CCN(CC)CCn1c(NCc2ccc(OC)cc2)nc2ccccc21 | -13% | -12% | -34% | -4% | i | -19%
Cc1cc(C)c2oc(-c3cccc(NC(=O)c4ccc(Br)o4)c3)nc2c1 | 13% | . | -2% | -19% | i | .
COc1ccc(NC(=O)Cn2c(=O)oc3cc(S(=O)(=O)NC4CCCC4)ccc32)cc1OC | . | . | -12% | 0% | . | .
Cc1cc(=O)n2nc(N3CCC(C(=O)Nc4ccc(C(C)C)cc4)CC3)sc2n1 | ? | . | -1% | ? | ? | .
CCC(=O)NC(c1cccs1)c1cc(Cl)c2cccnc2c1O (stereo not given) | . | ? | 17% | ? | i | ?
CCCN1CCN(C(=O)Cn2c(-c3cccs3)cc3ccccc32)CC1 | 2% | . | -1% | -2% | i | .
O=C1C=C(c2ccccc2)C[C@H](c2cccs2)[C@H]1n1nnc([N+](=O)[O-])n1 | ? | 15µM* | 2% | -31% | 28µM* | 9.2µM*
CC12CCC(C/C1=N\N=C1\NC(=O)/C(=C\c3ccc(Cl)cc3)S1)C2(C)C (stereo not given) | 5% | 16µM* | -6% | 0% | i | 21µM*
CCC(=O)N1CCc2cc(Br)cc(S(=O)(=O)N3CCCC(C(=O)NCc4ccccc4)C3)c21 (stereo not given) | -6% | . | -27% | ? | i | .
COC(=O)C1=C[C@@H](C(=O)OC)C2C3=C(C(=O)[C@@]2(C)NC(=O)c2ccccc2)[C@H](c2ccccc2)[C@@H]2C(=O)N(c4ccccc4)C(=O)[C@@H]2[C@@H]3C1 (stereo not given in full) | . | . | -1% | 3% | . | .
CCCCN(C(=O)c1cc(S(=O)(=O)N2CCOCC2)ccc1F)c1c(N)n(CCCC)c(=O)[nH]c1=O | -6% | 8% | 2% | -18% | i | 7%
Cc1cc(C)cc(SCc2noc(C(=O)NCCN(C)C)c2C(=O)NCCN(C)C)c1 | ? | 18µM* | -29% | 1% | i | ?
Oc1ccc(-c2n[nH]c(=S)n2-c2ccc3c(c2)OCCO3)c(O)c1 | ? | -13% | -48% | 14µM* | i | ?
COc1cc(SC)ccc1C(=O)NNC(=O)c1cc(C)oc1C | -7% | 8.2µM* | 7.9µM* | 10% | ? | 9.2µM*
Cc1cc(=O)[nH]c(N/N=C/c2ccc(-c3ccc(F)cc3)o2)n1 | 26% | ? | -153% | -18% | i | 8.2µM*
FC(F)(F)c1cc(Sc2ccccc2)nc(-c2ccccn2)n1 | -2% | 13µM* | -6% | -13% | i | ?
COc1cccc(CN2C(=O)NC(C)(C3CCN(Cc4cnn(C)c4C)CC3)C2=O)c1OC (stereo not given) | . | . | . | . | i | .
CC1(Cc2ccccc2OC(F)(F)F)C(=O)Nc2ccc(S(=O)(=O)NC3CCCCC3)cc21 (stereo not given) | ? | ? | -81% | 13µM* | ? | ?
CC1=C(CC[C@@H](C)CO)OC2CC3C4CCC5CC(O)CCC5(C)C4CC(=O)C3(C)C12 (stereo not given in full) | 25µM* | -18% | -25% | 2% | ? | -9%
COc1ccccc1C1CN(Cc2cccc(OCCO)c2)Cc2ccccc2O1 (stereo not given) | . | . | . | . | i | .

Bioassay records: PubChem, National Center for Advancing Translational Sciences (NCATS)
